The results in this text go back to PubChem BioAssay AID1851 (National Center for Advancing Translational Sciences (NCATS), 2009).

What is called AC50 is the midpoint of the concentration-response curve, whichever way the signal moves.

“And” between values parts separate entries of the source, which are not always exact repeats. Equal values may be shown once. The campaign covered roughly 16,000 compounds. About 4,000 (25%) were called active. Roughly 26% stayed inconclusive and do not appear here. The call rests on the fitted dose curve; in most records, active means well fitted curve in the direction sought with a large enough effect; inconclusive means small, poorly fitted or top-dose-only effect, or effect the other way; inactive means no such curve, though single readings can be large or run the other way. A selection follows.
On the % scale 0 is the no-effect control and ±100 the full control effect.

Chain of Cytochrome P450 2C9 (Homo sapiens) (P11712 whole entry, looked up): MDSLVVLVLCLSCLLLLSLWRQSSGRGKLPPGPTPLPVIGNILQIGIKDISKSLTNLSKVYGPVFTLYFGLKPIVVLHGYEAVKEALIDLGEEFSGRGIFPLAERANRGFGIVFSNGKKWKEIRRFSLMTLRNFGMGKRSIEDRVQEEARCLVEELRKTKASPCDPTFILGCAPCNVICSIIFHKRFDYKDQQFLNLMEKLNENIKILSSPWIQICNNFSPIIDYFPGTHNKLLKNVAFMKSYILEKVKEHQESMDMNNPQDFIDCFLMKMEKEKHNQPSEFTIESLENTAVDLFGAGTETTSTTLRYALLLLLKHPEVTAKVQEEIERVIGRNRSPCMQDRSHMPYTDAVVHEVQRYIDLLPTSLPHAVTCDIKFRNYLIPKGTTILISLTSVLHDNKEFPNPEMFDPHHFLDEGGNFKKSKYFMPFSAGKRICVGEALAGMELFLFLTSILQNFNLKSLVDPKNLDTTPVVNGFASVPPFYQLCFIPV

The assay addresses Cytochrome P450 2C9 (Homo sapiens) (UniProt P11712). The experiment in a line: Cytochrome panel assay with activity outcomes. The following applies: recombinant CYP, pro-luciferin dealkylation, luminescence, p450-cyp2c9; series mostly up to 57.1 µM.
As for `CNC(=O)NC(=O)CSc1nnc(-c2ccco2)n1Cc1ccccc1`, the AC50 entry was “inactive”.

With `CCCC[C@@H]1C[C@H]1C(NC(=O)c1cccs1)c1ccc(Cl)cc1` (some centres undefined), the AC50 was 1 µM (active).

Turning to `O=C(Nc1cccc(-c2cn3cccnc3n2)c1)c1ccco1`, the AC50 was 12.6 µM (active).

`CN(Cc1ccco1)c1ccnc(-c2ccoc2)n1`: the activity, negative = inhibition is 27.8% [at 2.29 µM] (inactive).

For the compound `CCCNc1c(F)c(F)c2c(C)c3ccccc3nc2c1F`, the AC50 is 15.8 µM (active).

Turning to `CN1CCN(c2nc(-c3cccc(C#N)c3)nc3ccccc23)CC1`, the activity, negative = inhibition is -2.12% [at 2.29 µM] (inactive).

As for `COCCN1CN=C(Nc2nc3ccccc3s2)NC1`, the AC50 entry is “inactive”.

Turning to `Cc1cc2ccccc2n1CCNC(=O)C1CCCC1`, the AC50 entry was “inactive”.

On to `COc1c(/C=N/Nc2ccc([N+](=O)[O-])cc2[N+](=O)[O-])c(C)nn1-c1ccccc1`, for which the AC50 was 20 µM (active).

As for `Nc1nc(Nc2ccccc2)nc2c1ncn2[C@@H]1O[C@@H](CO)[C@H](O)[C@H]1O`, the AC50 was 0.794 µM (active).

For `C=CCn1c(NCc2ccccc2)nc2ccccc21`, the AC50 result was “inactive”.

For the compound `CC(=O)NC(CCS(C)(=O)=O)C(=O)Nc1c(F)cccc1F` (centres undefined), the AC50 result is “inactive”.

With `COC(=O)c1ccc(N2CCN(CC(=O)c3ccc(-c4ccccc4)cc3)CC2)c([N+](=O)[O-])c1`, the AC50 was 5.01 µM (active).

For `C/C(CCC(=O)OC[C@@H]1O[C@H](C#Cc2ccccc2)C=C[C@@H]1Oc1ccc(C)cc1)=N/OC[C@@H](O)[C@H]1O[C@H]2OC(C)(C)O[C@H]2[C@@H]1O`, the activity, negative = inhibition was -25.1% [at 11.4 µM] (inactive).

`Brc1ccc([C@H]2CN3CCSC3=N2)cc1`: the AC50 result is “inactive”.

On to `N[C@H](C(=O)O)c1nn[nH]n1`, for which the AC50 result is “inactive”.

As for `COc1ccc(CCNC(=O)c2nnn(CC(=O)Nc3ccccc3C)c2N)cc1OC`, the AC50 was 15.8 µM (active).

With `N[C@@H](Cc1cc(CP(=O)(O)O)cc(-c2ccccc2Cl)c1)C(=O)O`, the AC50 entry was “inactive”.

In the case of `CN(Cc1ccco1)c1ncncc1-c1ccoc1`, the activity, negative = inhibition was -8.69% [at 2.29 µM] (inactive).

As for `COc1ccccc1CN1CC[C@@]2(CCCN(C(C)=O)C2)C1`, the AC50 entry is “inactive”.

Take `O=C(CSc1ccc(Cl)cc1)Nc1ccc(N2CCN(c3ccccc3)CC2)c(F)c1`: the AC50 result is “inactive”.

For `N[C@@]1(C(=O)O)CN[C@H](C(=O)O)C1`, the AC50 result was “inactive”.

Consider `COc1cc(NS(=O)(=O)c2ccc(N)cc2)ncn1`, for which the AC50 result was “inactive”.

On to `O=C(O)CCC(=O)c1ccc2ccc3cccc4ccc1c2c34`, for which the activity, negative = inhibition was 4.8% [at 11.4 µM] (inactive).

For `COc1c(/C=N/Nc2nc(N3CCCCC3)nc(N3CCCCC3)n2)cccc1[N+](=O)[O-]`, the AC50 entry is “inactive”.

Turning to `C=C[C@@]1(C)CC(=O)[C@@]2(O)[C@@]3(C)[C@@H](O)CCC(C)(C)[C@@H]3[C@H](OC(=O)CCN(C)C)[C@H](OC(C)=O)[C@@]2(C)O1`, the AC50 was 0.126 µM (active).

Consider `O=C(Cc1ccccc1)Nc1nc2ccc(Cl)cc2c2nc(-c3ccco3)nn12`, for which the AC50 is 3.16 µM (active).

For the compound `Cc1ccc(CNC(=O)Cn2c(=O)oc3ccccc32)o1`, the AC50 result is “inactive”.

Turning to `C=C(C)CN(CC#N)CC(=C)C`, the activity, negative = inhibition is 11% [at 11.4 µM] (inactive).

Regarding `Cc1cc(C)c(NC(=O)CSc2nnc(Cc3cccn3C)n2-c2ccc(F)cc2)c(C)c1`, the AC50 is 10 µM (active).

As for `Cc1cc(-c2ccc(/C=N/n3cnnc3)o2)c([N+](=O)[O-])cc1C`, the AC50 was 2.51 µM (active).

Regarding `Cc1ccc2nc(N/N=C\c3cccc(C)n3)cc(C)c2c1`, the activity, negative = inhibition was 7.2% [at 11.4 µM] (inactive).

Take `CC1(C)S[C@@H]2[C@H](NC(=O)[C@@H](NC(=O)N3CCNC3=O)c3ccccc3)C(=O)N2[C@H]1C(=O)O`: the activity, negative = inhibition is -10.6% [at 25.6 µM] (inactive).

Turning to `CCN(CC)CCNC(=O)Cn1nc(-c2ccc(C)cc2)ccc1=O`, the AC50 entry is “inactive”.

In the case of `CN(C)C(=O)CCc1nc(-c2ccc(C(C)(C)C)cc2)no1`, the AC50 result was “inactive”.

As to `O=C(c1cc(-c2cccs2)on1)N1CCN(c2ccc(F)cc2)CC1`, the AC50 was 1.58 µM (active).

With `CO[C@H]1COC(=O)[C@H](C)NC(=O)C/C=C\[C@@H](C)[C@@H](NS(=O)(=O)c2ccc(C)cc2)COC(=O)C/C=C\[C@@H]1C`, the activity, negative = inhibition is -2.5% [at 11.4 µM] (inactive).

With `CC1CCN(c2ccccc2NC(=S)NC(=O)c2cccs2)CC1`, the AC50 is 5.01 µM (active).

Regarding `Cc1cc(Cl)ccc1OCC(=O)Nc1nc(N)nc(N)n1`, the activity, negative = inhibition is 23.6% [at 11.4 µM] (inactive).

On to `CO[C@H]1COC(=O)CCC[C@@H](C)[C@H](OC)COC(=O)[C@@H](C)NC(=O)C/C=C\[C@@H]1C`, for which the activity, negative = inhibition was -11.7% [at 11.4 µM] (inactive).

For `COc1ccc(N2CC(C(=O)Nc3cc(C)on3)CC2=O)cc1` (centres undefined), the AC50 is 14.1 µM (active).

`CCOC(=O)c1ccc(NC(=O)COc2ccccc2OC)cc1`: the AC50 was 17.8 µM (active).

`COc1ccccc1-c1cncnc1Nc1ccc(F)cc1`: the activity, negative = inhibition is -21.5% [at 2.29 µM] (inactive).

For the compound `CCOC(=O)C1CCCN(c2ncnc3c2cnn3-c2cccc(C)c2)C1` (centres undefined), the AC50 was 12.6 µM (active).

For the compound `c1ccc(-c2ccc(N3CC4(CCNCC4)C3)cc2)cc1`, the AC50 entry was “inactive”.

Regarding `CON(C)C(=O)c1nnc2c3ccccc3n(S(=O)(=O)c3ccc(C)cc3)c2n1`, the activity, negative = inhibition is 12.1% [at 11.4 µM] (inactive) and -11.7% [at 11.4 µM] (inactive).

Turning to `CC1=CC(=O)CC(C)(C)[C@]1(O)/C=C\C(C)=C\C(=O)O`, the activity, negative = inhibition is 9.93% [at 11.4 µM] (inactive).

For the compound `C=CCn1c(SCC(=O)Nc2ncc(Cc3ccc(Br)cc3)s2)nnc1-c1ccncc1`, the AC50 result is “inactive”.

Regarding `COC(=O)N1CCC2(CC1)CCN(c1ncccn1)CC2`, the AC50 result is “inactive”.

For the compound `Cc1cc(C)c2c(=O)[nH]c(SCC(=O)N(C)C)nc2n1`, the AC50 entry was “inactive”.

In the case of `CCOc1ccc(C(=O)Nc2cccc(-c3cc4ccccc4oc3=O)c2)cc1[N+](=O)[O-]`, the AC50 is 1.41 µM (active).

As for `NC[C@H](O)C1CCCCCCC1`, the AC50 entry is “inactive”.

On to `C[C@H](C(=O)c1ccncc1)c1ccccn1`, for which the activity, negative = inhibition is -11.4% [at 11.4 µM] (inactive).

For the compound `COc1ccc2nc(NC(=O)CSc3nnc(C)s3)sc2c1`, the AC50 result was “inactive”.

For `CCOC(=O)C[n+]1c(C)sc2ccc(OC)cc21`, the half-maximal activity concentration (AC50) was 14.1 µM (active).

On to `CCOC(=O)c1sc(NS(=O)(=O)c2ccccc2)nc1C`, for which the AC50 was 1 µM (active).

Consider `Fc1ccc(Cn2c(SCc3ccc(F)c(F)c3)nnc2C(F)(F)F)cc1`, for which the AC50 is 15.8 µM (active).

In the case of `C=CC[C@@H]1C=C[C@H](O/N=C2\c3cc(OC)ccc3O[C@H](c3cccc(OC)c3)[C@H]2O)[C@H](CO)O1`, the AC50 is 0.398 µM (active).

For `COC(=O)C1=C(NC(=O)c2cccc(OC)c2)CCS1`, the AC50 was 11.2 µM (active).
